# Measured values as given in PubChem BioAssay AID652115 (Broad Institute, 2013).
# Several values for one entry are separate records, joined by “and”; a condition that tells them apart may be missing. Identical values can stand only once. Hit rate of the full screen: of about 330,000 compounds, about 3,800 (1.2%) were called active. The entries come from a sample that favours actives as a whole. Values without a mark were called inactive. No stated cut-off is given here; in the data, active means inhibition above about 15%; inconclusive means no clear call, values can overlap the other calls; inactive means below that.
# Target: NAD-dependent protein deacylase sirtuin-5, mitochondrial (Homo sapiens) (UniProt Q9NXA8)
# Sequence (Q9NXA8 whole entry, looked up): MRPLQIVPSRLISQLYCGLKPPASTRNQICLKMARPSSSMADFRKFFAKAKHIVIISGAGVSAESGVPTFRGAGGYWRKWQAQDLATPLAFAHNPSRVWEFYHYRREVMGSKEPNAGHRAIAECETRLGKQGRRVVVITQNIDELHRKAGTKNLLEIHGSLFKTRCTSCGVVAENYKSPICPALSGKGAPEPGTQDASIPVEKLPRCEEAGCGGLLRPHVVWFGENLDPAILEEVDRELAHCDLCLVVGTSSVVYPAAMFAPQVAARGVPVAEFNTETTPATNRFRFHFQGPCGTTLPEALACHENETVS
# Assay: SIRT5 desuccinylase inhibitors, primary screen, biochemical, fluorescence imaging, single point, set 5 (AID 652115)
# Conditions: Purified SirT5, succinyl-peptide AMC, trypsin-coupled fluorescence; at 15 µM; hits give high values
row,SMILES,inhibition
1,Cc1noc(C)c1S(=O)(=O)N(C)C[C@@H]1Oc2ccc(NC(=O)C3CC3)cc2CC(=O)N([C@@H](C)CO)C[C@@H]1C,1.59%
2,CO[C@@H]1CN(C)C(=O)c2cc(NC(=O)c3ccno3)ccc2OC[C@@H](C)N(S(C)(=O)=O)C[C@@H]1C,0.416%
3,CCCNC(=O)C[C@@H]1CC[C@H]2[C@H](COc3ccc(NC(=O)CCC)cc3C(=O)N2C)O1,-0.672%
4,COCC(=O)N1CC2(C1)[C@@H](c1ccc(-c3cccc(F)c3)cc1)[C@@H](CO)N2C(=O)COC,-1.31%
5,C[C@@H]1CN([C@H](C)CO)C(=O)Cc2cc(NC(=O)Nc3ccc(F)cc3)ccc2O[C@@H]1CN(C)Cc1ccc2c(c1)OCO2,32.7% (active)
6,C[C@H](CO)N1C[C@H](C)[C@H](CN(C)C(=O)c2cccnc2)Oc2ncc(C3=CCCC3)cc2C1=O,-8.88%
7,Cn1cnc(CCNC(=O)C[C@@H]2CC[C@H]3[C@@H](COC[C@@H](O)CN3C(=O)Nc3ccc(Cl)cc3)O2)c1,-1.27%
8,COc1ccc(Cn2c(=S)[nH]c3cc(C(=O)NCCCN4CCOCC4)ccc3c2=O)cc1,-1.07%
9,CNC(=O)C[C@H]1CC[C@H]2[C@H](COc3ccc(NC(=O)c4cccc(F)c4)cc3C(=O)N2C)O1,-1.94% and 2.58%
10,CC1c2nc3ccccc3n2C(CC(=O)NCCCN2CCOCC2)C(=O)N1Cc1ccccc1 (stereo not drawn),112% (active)
11,C[C@@H]1CN([C@H](C)CO)C(=O)c2cccc(NC(=O)CCCCCC(=O)Nc3ccccc3N)c2O[C@H]1CN(C)Cc1ccc(Oc2ccccc2)cc1,28.2% (active)
12,C[C@@H]1CN([C@H](C)CO)S(=O)(=O)c2ccc(C#CC3CCCC3)cc2O[C@@H]1CN(C)C(=O)Cc1ccncc1,6.26%
13,CO[C@@H]1CN(C)C(=O)c2cc(NS(C)(=O)=O)ccc2OC[C@H](C)N(C(=O)C2CC2)C[C@@H]1C,1.74%
14,C[C@@H]1CN([C@H](C)CO)C(=O)c2cccc(NS(C)(=O)=O)c2O[C@@H]1CN(C)S(=O)(=O)c1cccs1,1.65%
15,OC[C@@H]1[C@H](c2ccc(Br)cc2)[C@@H]2CN(Cc3ccccn3)CCCCN12,3.43%
16,CC(C)C#Cc1ccc2c(c1)O[C@H](CN(C)Cc1ccccc1)[C@H](C)CN([C@@H](C)CO)S2(=O)=O,-0.3%
17,CC(C)CC#Cc1ccc2c(c1)O[C@H](CN(C)C(=O)CC1CC1)[C@@H](C)CN([C@@H](C)CO)S2(=O)=O,31.5% (active)
18,O=C(N[C@H]1C=C[C@@H](CC(=O)N2CCN(c3ccccc3)CC2)O[C@@H]1CO)c1ccncc1,-0.959%
